PubChem BioAssay (NCATS)
Records with an inconclusive call do not appear. Activity calls are given as the source filed them. Calls come from the whole dose curve; as a rule, active = well fitted inhibition curve with a large enough effect; inconclusive = small, poorly fitted or top-dose-only effect; inactive = no such curve, though single readings can be large or run the other way.

The compounds below were run against Retinaldehyde dehydrogenase 3 (Homo sapiens) (UniProt P47895) (assay: qHTS for Inhibitors of the Aldehyde Dehydrogenase Family (ALDH1A3) Validation screen (AID 2061312; note: nearly all actives have a fitted effect of over 45% in size; for activity change, negative = inhibition: % is set by controls: 0 for no effect and ±100 for the full control effect)). Details: ALDH1A3 enzyme inhibition qHTS validation, fluorescence; series mostly up to 84.7 µM; activity change, negative = inhibition: at the top concentration.
Potency is the fitted concentration of half-maximal effect.

Row | SMILES | Potency | activity change, negative = inhibition
1 | O=[N+]([O-])c1ccc(-[n+]2nc(-c3ccccc3)nn2-c2ccc(I)cc2)cc1 | 17.8 µM (active) | 
2 | CC(C)(Oc1ccc(-c2nc3cc(Cl)ccc3s2)cc1)C(=O)O | 31.6 µM (active) | 
3 | CN(CCCNC(=O)c1ccc2nc3c(c(Cl)c2c1)CCCC3)Cc1ccccc1 |  | -7.46% (inactive)
4 | Cc1nn(C)c2c1C(c1ccc(C(F)(F)F)cc1)C(C#N)=C(N)O2 (stereo unspecified) | 6.31 µM (active) | 
5 | COc1ncc(Nc2ncc([C@@H](C)N3CCN(S(C)(=O)=O)CC3)cc2-c2nc(C)nc(N)n2)cc1F |  | 4.7% (inactive)
6 | CNC(=S)NS(=O)(=O)c1cc(CCNC(=O)c2cc(Cl)ccc2OC)ccc1OC |  | 29% (inactive)

These compounds were tested against Retinal dehydrogenase 2 (Homo sapiens) (UniProt O94788) (assay: qHTS for Inhibitors of the Aldehyde Dehydrogenase Family (ALDH1A2) Confirmation screens (AID 2061314; note: nearly all actives have a fitted effect of over 65% in size; for activity, negative = inhibition: % is set by controls: 0 for no effect and ±100 for the full control effect)). Details: ALDH1A2 enzyme inhibition qHTS confirmation; series mostly up to 45.9 µM; activity, negative = inhibition: at the top concentration.

Row | SMILES | Potency | activity, negative = inhibition
7 | CC[C@H](NC(=O)c1c(O)c(-c2ccccc2)nc2ccccc12)c1ccccc1 | 1.27 µM (active) | 
8 | C=C1C(=O)O[C@@H]2C3C(=C(C)[C@@H](O)[C@@H](OC(=O)/C(=C/C)COC(C)=O)[C@@H]12)C(=O)[C@H]1O[C@@]31C (stereo partly specified) | 0.98 µM (active) | 
9 | C/C(=C\CC/C(C)=C/CC[C@]1(C)CCc2cc(O)cc(C)c2O1)CC/C=C(\C)C(=O)O |  | -7.57% (inactive)
10 | CC(=O)c1c(C)cc2cccc(O)c2c1O[C@@H]1O[C@H](CO)[C@@H](O)[C@H](O)[C@H]1O |  | -1.52% [at 25.6 µM] (inactive)
11 | CN(CCCNC(=O)c1ccc2nc3c(c(Cl)c2c1)CCCC3)Cc1ccccc1 | 7.12 µM (active) | 
12 | CO/N=C(/C(=O)N[C@@H]1C(=O)N2C(C(=O)O)=C(CSC(=O)c3ccco3)CS[C@H]12)c1csc(N)n1 | 28.3 µM (active) | 
13 | CCCC/C=C\CCCCCc1cc(=O)c2ccccc2n1C | 6.97 µM (active) | 
14 | CNC(=S)NS(=O)(=O)c1cc(CCNC(=O)c2cc(Cl)ccc2OC)ccc1OC |  | -14.1% (inactive)
15 | Cc1ccc(C(=O)Nc2noc3ccccc23)cc1 |  | -27.9% (inactive)
16 | CN(C)CCCCCCNC(=O)c1cccc(-c2cc(O)c3ncccc3c2)c1 |  | 2.51% (inactive)
17 | COc1cc(OC)c(NC(=O)c2ccc(Cc3cc4c(cc3C)C(C)(C)CCC4(C)C)o2)c(OC)c1 | 5.65 µM (active) | 

These compounds were tested against Retinaldehyde dehydrogenase 3 (Homo sapiens) (UniProt P47895) (assay: qHTS for Inhibitors of the Aldehyde Dehydrogenase Family (ALDH1A3) Primary screen (AID 2061315;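 for activity change, negative = inhibition: plate controls were DMSO vehicle for no effect and reference inhibitor for full effect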)). Details: ALDH inhibition qHTS; series mostly up to 56 µM; activity change, negative = inhibition: at the top concentration.

Row | SMILES | activity change, negative = inhibition | Potency
18 | C=C1C(=O)O[C@@H]2C3C(=C(C)[C@@H](O)[C@@H](OC(=O)/C(=C/C)COC(C)=O)[C@@H]12)C(=O)[C@H]1O[C@@]31C (stereo partly specified) | 9.47% [at 28 µM] (inactive) | 
19 | CC(C)c1cc2c(c(O)c1O)[C@@]13CCCC(C)(C)C1[C@@H](O)[C@@H]2OC3=O (stereo partly specified) |  | 4.47 µM (active)
20 | C/C(=C\CC/C(C)=C/CC[C@]1(C)CCc2cc(O)cc(C)c2O1)CC/C=C(\C)C(=O)O | 19.4% [at 28 µM] (inactive) | 
21 | CC(=O)c1c(O)cc2cccc3c2c1CC(C)(O)O3 (stereo unspecified) | -14.7% (inactive) | 
22 | CC(C)(Oc1ccc(-c2nc3cc(Cl)ccc3s2)cc1)C(=O)O |  | 11.2 µM (active)
23 | COc1ccc(S(=O)(=O)Nc2cccnc2Nc2ccc(O)cc2)cc1 |  | 7.94 µM (active)
24 | CN(CCCNC(=O)c1ccc2nc3c(c(Cl)c2c1)CCCC3)Cc1ccccc1 | -5.03% (inactive) | 
25 | CO/N=C(/C(=O)N[C@@H]1C(=O)N2C(C(=O)O)=C(CSC(=O)c3ccco3)CS[C@H]12)c1csc(N)n1 | -18.3% (inactive) | 
26 | COc1ccc(C2COc3cc(O)ccc3C2)c(O)c1 (stereo unspecified) |  | 25.1 µM (active)
27 | COc1cc(O[C@@H]2O[C@H](CO[C@H]3OC[C@](O)(CO)[C@H]3O)[C@@H](O)[C@H](O)[C@H]2O)cc(OC)c1O |  | 2.82 µM (active)
28 | CCCC/C=C\CCCCCc1cc(=O)c2ccccc2n1C | -5.71% (inactive) | 
29 | CNCCC(c1cccs1)c1ccc(O)c2ccccc12 (stereo unspecified) |  | 15.8 µM (active)
30 | CC(=O)CC1CCC(C(C)C(=O)OCC(O)CO)O1 (stereo unspecified) |  | 15.8 µM (active)
31 | COc1ncc(Nc2ncc([C@@H](C)N3CCN(S(C)(=O)=O)CC3)cc2-c2nc(C)nc(N)n2)cc1F | -9.48% (inactive) | 
32 | CNC(=S)NS(=O)(=O)c1cc(CCNC(=O)c2cc(Cl)ccc2OC)ccc1OC | 18.9% (inactive) | 
33 | Cc1ccc(C(=O)Nc2noc3ccccc23)cc1 |  | 5.01 µM (active)

What follows are compounds tested against Aldehyde dehydrogenase 1A1 (Homo sapiens) (UniProt P00352) (assay: qHTS for Inhibitors of the Aldehyde Dehydrogenase Family (ALDH1A1) Confirmatory screens (AID 2061316; note: nearly all actives have a fitted effect of over 65% in size; for activity change, negative = inhibition: % is set by controls: 0 for no effect and ±100 for the full control effect)). Details: ALDH inhibition qHTS; series mostly up to 47.3 µM; activity change, negative = inhibition: at the top concentration.

Row | SMILES | Potency | activity change, negative = inhibition | outcome
34 | CC[C@H](NC(=O)c1c(O)c(-c2ccccc2)nc2ccccc12)c1ccccc1 | 3.18 µM (active) |  | 
35 | C=C1C(=O)O[C@@H]2C3C(=C(C)[C@@H](O)[C@@H](OC(=O)/C(=C/C)COC(C)=O)[C@@H]12)C(=O)[C@H]1O[C@@]31C (stereo partly specified) |  | 4.53% [at 25.5 µM] (inactive) | 
36 | COc1ccc(S(=O)(=O)Nc2cccnc2Nc2ccc(O)cc2)cc1 | 6.34 µM (active) |  | 
37 | CN(CCCNC(=O)c1ccc2nc3c(c(Cl)c2c1)CCCC3)Cc1ccccc1 | 8.96 µM (active) |  | 
38 | CO/N=C(/C(=O)N[C@@H]1C(=O)N2C(C(=O)O)=C(CSC(=O)c3ccco3)CS[C@H]12)c1csc(N)n1 | 5.65 µM (active) |  | 
39 | COc1cc(O[C@@H]2O[C@H](CO[C@H]3OC[C@](O)(CO)[C@H]3O)[C@@H](O)[C@H](O)[C@H]2O)cc(OC)c1O |  |  | inactive [at 25.5 µM]
40 | CC1=CC2=C(C)C(=O)C(C)(O)C(O)C2CO1 (stereo unspecified) |  | -10.3% (inactive) | 
41 | CC(=O)CC1CCC(C(C)C(=O)OCC(O)CO)O1 (stereo unspecified) | 15.9 µM (active) |  | 
42 | Cc1nnc(-c2ccc3occ(-c4ccc(S(C)=O)cc4)c3c2)o1 (stereo unspecified) |  | 1.26% (inactive) | 
43 | CNC(=S)NS(=O)(=O)c1cc(CCNC(=O)c2cc(Cl)ccc2OC)ccc1OC | 11.3 µM (active) |  | 
44 | COc1cc(O)c(C(=O)O)c(CCc2ccccc2)c1 | 10.1 µM (active) |  | 
45 | Cc1ccc(C(=O)Nc2noc3ccccc23)cc1 |  | -4.89% (inactive) | 
46 | COc1cc(OC)c(NC(=O)c2ccc(Cc3cc4c(cc3C)C(C)(C)CCC4(C)C)o2)c(OC)c1 | 5.04 µM (active) |  | 
